97 compounds from PubChem BioAssay AID1016 (Sanford-Burnham Center for Chemical Genomics, 2008) can be followed below.

The whole screen tested about 200,000 compounds, of which about 330 (0.17%) were called active.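 The calls were made as follows: active = activation factor of 2 or more at 20 µM, a signal rise over negative controls twice the positive control's; inactive = the rest.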 Many of the other results were omitted from the sample, so actives are more common in it than they were.

The subject of the assay is alkaline phosphatase, intestinal [Bos taurus]. Put plainly: bovine intestinal alkaline phosphatase activators, primary screen, biochemical, bovine IAP, CDP-star luminescence (AID 1016). Particulars: purified bovine IAP, 30 min, at 20 µM, active compounds read high, fold of DMSO-control signal, blank-subtracted.
On to `CCn1c(C(C)C)n[nH]c1=S`, for which the activation factor is 0.9 (inactive). The value for `O=C(N/N=C/c1cccc([N+](=O)[O-])c1)C1CC(=O)N(c2ccc(Br)cc2)C1` (configuration not stated) was 0.7 (inactive); that for `Cc1cccc(CC(=O)N2CCN=C2SCc2ccc([N+](=O)[O-])cc2)c1` was 0.8 (inactive); that for `CC(=O)NC1=NN(C(C)=O)C(C)(c2ccc(C)cc2)S1` (configuration not stated) was 0.9 (inactive). The value for `Cc1nc2sc(C(c3ccco3)N3CCOCC3)c(O)n2n1` (configuration not stated) was 0.9 (inactive); that for `Cc1ccc(OCCCC(=O)NC(C)c2ccccc2)c(C)c1` (configuration not stated) was 1 (inactive). For `Cc1ccc(C(=O)Nc2sc(Cc3ccc4c(c3)OCO4)c(C)c2C(N)=O)cc1`, the activation factor was 0.9 (inactive). With `Cc1sc2nc(COC(=O)C(NC(=O)c3ccc(Cl)cc3Cl)C(C)C)[nH]c(=O)c2c1C` (configuration not stated) the figure was 0.7 (inactive); with `CC(C)NC(=S)N1CCN(C(c2ccccc2)c2ccccc2)CC1`, 0.9 (inactive). With `O=C(C1CCN(S(=O)(=O)c2ccc(Br)s2)CC1)N1CCN(C2CCCCC2)CC1` the figure was 1.2 (inactive). The value for `O=C(Nc1cccn(Cc2ccccc2Cl)c1=O)NC1CCCCC1` was 1 (inactive); that for `Cc1ccc(S(=O)(=O)/N=C(/Nc2ccc3[nH]c(=O)[nH]c3c2)c2ccccc2)cc1` was 0.9 (inactive). As to `CN(C)c1ccc(NC(=O)CSc2n[nH]c(-c3ccco3)n2)cc1`, the activation factor is 1 (inactive).

Regarding `COc1ccc(-c2nc(N)sc2C2(O)C(=O)Nc3c(Br)cc(F)cc32)cc1OC` (configuration not stated), the activation factor was 1 (inactive). Consider `Cc1nn(Cc2ccc(F)cc2)c(C)c1NC(=O)c1cccnc1Cl`, for which the activation factor is 1.1 (inactive). The value for `CCOc1cc(NC(=S)NCc2ccco2)c(OCC)cc1NC(=O)c1ccco1` was 1 (inactive); that for `O=C(Nc1nnc(C2CC2)s1)C1=NN(C2CCS(=O)(=O)C2)C(=O)CC1` (configuration not stated) was 1 (inactive); that for `Cc1ccc(N=C2NC(=O)c3cccc([N+](=O)[O-])c32)cc1` was 1 (inactive). With `CN(C)S(=O)(=O)Oc1ccccc1C(=O)Nc1ccccc1Cl` the figure was 0.9 (inactive); with `Cc1ccccc1NC(=O)c1ccc(COc2ccc3c(C)cc(=O)oc3c2)cc1`, 1 (inactive). The value for `O=C(COC(=O)c1cccc(Br)c1)Nc1cccc2c1C(=O)c1ccccc1C2=O` was 0.8 (inactive); that for `CC1(C)Cc2cccc(OCC(=O)N3CCN(c4ccc([N+](=O)[O-])cc4)CC3)c2O1` was 0.9 (inactive); that for `Cc1ccc(S(=O)(=O)Nc2nc(N)n(-c3ccccc3)n2)cc1` was 1.2 (inactive). Regarding `CCOC(=O)COc1cc(O)c2c(=O)cc(-c3ccccc3)oc2c1`, the activation factor is 1.1 (inactive). As for `Cc1cccc(-n2cnc(C(=O)NNC(=S)Nc3ccccc3)c2)n1`, the activation factor was 1.6 (inactive). With `CCCn1c(C(Cc2ccccc2)NC(=O)COC)nc2ccccc21` (configuration not stated) the figure was 0.9 (inactive); with `O=C(Oc1ccc2c(c1)CCC2)N1CCOCC1`, 2.4 (active). With `NS(=O)(=O)c1ccc(NC(=O)COC(=O)c2ccco2)cc1` the figure was 1 (inactive); with `Cc1[nH]c2c(C(=O)N3CCCC(CCC(=O)NCc4ccccc4F)C3)cccc2c1C` (configuration not stated), 1.3 (inactive). The value for `O=C(COC(=O)c1ccco1)NCc1ccc(Cl)cc1` was 1 (inactive); that for `O=C(Nc1ccc2c(c1)C(=O)OC2)Nc1cccc2ccccc12` was 1.1 (inactive). Take `COCc1c(N)c(C)nc(Cl)c1C#N`: the activation factor is 1.1 (inactive).

With `O=[N+]([O-])c1ccc2c(c1)C(N1CCOCC1)/C(=C/C1(O)CCCCC1)O2` (configuration not stated), the activation factor was 1.1 (inactive). Turning to `CC(=O)N1CCN(S(=O)(=O)c2ccc(C)c([N+](=O)[O-])c2)C1C(C)C` (configuration not stated), the activation factor was 1 (inactive).

On to `S=C(NCc1cccnc1)Nc1ccc(Cl)cc1Cl`, for which the activation factor is 0.9 (inactive). For `O=C(CNC(=O)c1cc(=O)[nH]c2ccccc12)Nc1ccc(F)c(F)c1`, the activation factor is 0.9 (inactive). On to `COc1cc(C(O)c2nc3ccccc3n2C)cc(OC)c1OC` (configuration not stated), for which the activation factor was 1 (inactive). With `Cc1ccc(C(=O)NC(=S)NCc2cccnc2)cc1` the figure was 1 (inactive); with `CCN(CC(=O)NC(=O)NCc1ccccc1)Cc1nc2ccccc2c(=O)[nH]1`, 1.5 (inactive); with `C=C(C)c1cccc(C(C)(C)NC(=O)NCCN(CC)CC)c1`, 1.2 (inactive). On to `O=C(Nc1cc(S(=O)(=O)N2CCOCC2)ccc1Cl)c1cc(=O)c2ccccc2o1`, for which the activation factor was 1.3 (inactive).

For `C/C(Cc1ccccc1)=N\NC(=O)CNC(=O)c1cccc(Br)c1`, the activation factor is 0.9 (inactive). With `CCOCCn1c(C(C)C)nc2ccccc21` the figure was 0.9 (inactive). For the compound `CCOC(=O)C1(Cc2cccc(OC)c2)CCN(C(C)COC)CC1` (configuration not stated), the activation factor is 1 (inactive).

Take `COc1ccc(S(=O)(=O)N(C)CC(=O)N2CCCC2)cc1Cl`: the activation factor was 1 (inactive).

As for `CCc1nnc(NC(=O)C2CC(=O)N(c3ccc4c(c3)OCCO4)C2)s1` (configuration not stated), the activation factor was 0.4 (inactive). In the case of `NC(=O)COC(=O)c1cc(S(=O)(=O)N2CCN(c3ccccc3)CC2)ccc1Cl`, the activation factor is 1.1 (inactive). As for `COc1ccc(NC(=O)CN2CCN(S(=O)(=O)c3ccc(F)cc3)CC2)cc1Cl`, the activation factor was 0.9 (inactive).

In the case of `CC1Cc2nc(SCC(=O)Nc3ccccc3F)n(C)c(=O)c2S1` (configuration not stated), the activation factor was 1.1 (inactive). As for `COCCCNC(=O)Cn1cc(/C=C(\C#N)C(=O)N2CCN(c3ccccc3)CC2)c2ccccc21`, the activation factor was 1 (inactive). With `COc1cc2c(cc1NC(=O)CN1CCN(S(=O)(=O)c3ccc(F)cc3)CC1)oc1ccccc12` the figure was 2 (active); with `CC(NC(=O)c1ccc(N2CCNCC2)c([N+](=O)[O-])c1)C12CC3CC(CC(C3)C1)C2` (configuration not stated), 1.1 (inactive); with `COc1ccc(C(=O)Nc2ccc(NC(=O)C(C)C)nc2)cc1`, 0.9 (inactive). As to `COc1ccc(CCNc2cc(C)nc3c(-c4ccc(Cl)cc4)c(C)nn23)cc1OC`, the activation factor is 0.9 (inactive). Take `CCOc1cc(N2CCOCC2)c(OCC)cc1NC(=O)C1=NN(c2cccc(C)c2)C(=O)CC1`: the activation factor was 0.9 (inactive). The value for `CC1=CC=CC2=N/C(=N\S(=O)(=O)c3ccc(F)cc3F)c3ccccc3CN12` was 0.9 (inactive). The value for `CC(NC(=S)Nc1ccc(OC(F)F)cc1)c1ccc(F)cc1` (configuration not stated) was 0.8 (inactive); that for `Cc1c(NC(=O)CCC2CCCCC2)cc(C(=O)N2CCOCC2)cc1[N+](=O)[O-]` was 0.9 (inactive). The value for `CCCCCCCCc1c(O)nc(-n2[nH]c(C)c(CCO)c2=O)[nH]c1=O` was 1.2 (inactive); that for `Cc1ccc(NC(=O)NC2CCCCC2)cc1S(=O)(=O)N1CCOCC1` was 1.2 (inactive); that for `CCCn1c(C(O)c2cc(OC)ccc2OC)nc2ccccc21` (configuration not stated) was 73.3 (active).

For the compound `CCOC(=O)c1nn(-c2ccccc2F)c2nc(Nc3ccccc3)cc(=O)n12`, the activation factor is 1 (inactive). The value for `CCOC(=O)Cn1c(-c2cccnc2Cl)nc2ccccc21` was 1 (inactive). The value for `COc1ccc(-n2c(C)cc(C(=O)CN3C(=O)NC4(CCc5ccccc54)C3=O)c2C)cc1` (configuration not stated) was 1 (inactive); that for `Cc1csc(SCC(=O)Nc2sccc2C#N)n1` was 1.2 (inactive); that for `COCCNC(=O)/C(C#N)=C/c1nc(N(C)C)n(-c2ccc(F)cc2)c1Cl` was 1 (inactive). Turning to `Cc1cc(/C=C2/C(=N)N3C(=NC2=O)SN=C3S(C)(=O)=O)c(C)n1-c1ccccc1`, the activation factor is 1.1 (inactive). Turning to `Fc1ccc(CNCc2ccc(Br)cc2)cc1`, the activation factor was 0.9 (inactive). With `O=C(O)CSCC(=O)Nc1cccc(C(F)(F)F)c1` the figure was 0.9 (inactive); with `O=C(Nc1nnc(C2COc3ccccc3O2)o1)c1ccc(F)cc1` (configuration not stated), 1 (inactive).

Consider `COc1ccc(-c2nc3cnccn3c2NC(C)(C)CC(C)(C)C)cc1O`, for which the activation factor is 1.2 (inactive). Regarding `CCn1c(SCC(=O)Nc2ccc3c(c2)OCCO3)nc2c(c1=O)SC(C)C2` (configuration not stated), the activation factor is 1 (inactive). The value for `COc1ccccc1NC(=O)CN1CCN(S(=O)(=O)c2ccc(Br)cc2)CC1` was 1 (inactive); that for `CCc1ccc(C2C(C#N)=C(N)N(N3CCOCC3)C3=C2C(=O)CC(C)(C)C3)s1` (configuration not stated) was 1 (inactive); that for `COc1cc(OC)c(-n2cc(-c3ccc(Cl)cc3)[nH]c2=O)cc1Cl` was 1 (inactive).

As for `O=S(=O)(NCC1CCCO1)c1cnc(Cl)c(Cl)c1` (configuration not stated), the activation factor was 1 (inactive). With `CC(=O)Cn1ncc(N2CCOCC2)c(Br)c1=O` the figure was 1.1 (inactive); with `N#Cc1c(-c2ccc(Cl)cc2)c2c([nH]c1=S)CCCC2`, 0.8 (inactive). With `COc1ccc(N2CCN(C(=O)COc3ccc4c(C)cc(=O)oc4c3)CC2)cc1` the figure was 1.1 (inactive); with `O=C(NCc1ccccc1Cl)C1CCN(S(=O)(=O)N2CCOCC2)CC1`, 1 (inactive); with `Cc1ccc(S(=O)(=O)N(C)C)cc1NC(=O)/C=C/c1cccs1`, 0.9 (inactive). The value for `O=C(O)c1n[nH]nc1-c1ccccc1` was 0.9 (inactive); that for `CC(=O)N/C(=C/c1ccc(OC(F)F)cc1)C(=O)O` was 1 (inactive).

Regarding `CCN(CC)CCCSc1nc2ccccc2s1`, the activation factor is 1.1 (inactive). With `Cc1ccccc1OCC(=O)Nc1nc(C)c(C(=O)N(C)C)s1` the figure was 1 (inactive). For `CN(c1ccc(OCC(=O)OCC(=O)Nc2cccc([N+](=O)[O-])c2)cc1)S(=O)(=O)c1ccc(F)cc1`, the activation factor is 0.8 (inactive). As for `C/C(CC(=O)Nc1cccc(C(F)(F)F)c1)=N\NC(=O)C(=O)NCC(C)C`, the activation factor was 1.3 (inactive). Regarding `CC(C)C1Nc2c(C(=O)O)cccc2C(Nc2ccccc2C(=O)O)C1(C)C` (configuration not stated), the activation factor was 1.1 (inactive). With `CCCN(CCC)CCCNC(=O)CNC(=O)c1nn(-c2ccc(OC)cc2)c(=O)c2ccccc12` the figure was 1.1 (inactive); with `O=C(OCC(=O)c1c[nH]c2ccccc12)c1cccc(O)c1`, 1.2 (inactive); with `CC(C)OC(=O)CN1CCN(c2ccc(Cl)cc2)CC1`, 1.1 (inactive).

`Cc1ccnc(NC(=O)Cn2ccc([N+](=O)[O-])n2)c1`: the activation factor was 1 (inactive). The value for `C=CCc1cccc2cc(C(=O)NC3CCCC3)c(=O)oc12` was 0.9 (inactive). The value for `CC(Sc1nc(-c2ccccc2)cc(C(F)(F)F)n1)C(=O)Nc1ccc2c(c1)OCO2` (configuration not stated) was 0.9 (inactive); that for `N#C/C(=C/c1cccc([N+](=O)[O-])c1)c1nnc2n1CCCCC2` was 0.5 (inactive); that for `CCN(CC(=O)Nc1ccc(Cl)c(S(=O)(=O)N(C)C)c1)Cc1nc2ccccc2c(=O)[nH]1` was 2.1 (active). The value for `Cc1ccsc1/C=N/n1c(=S)[nH]nc(C)c1=O` was 0.9 (inactive).
